Assay outcomes (PubChem BioAssay)
AmpC detergent = blocks E. coli AmpC beta-lactamase in detergent assay. P00811. AID 485294. Potency, µM (series often up to 114 µM), inactives show at the top dose activity change, negative = inhibition, usual class: inhibitors. 0.041% of 370,000 active. AmpC hydrolysis of nitrocefin, absorbance 480 nm, 0.01% Triton;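 note: potency is the fitted concentration of half-maximal effect; 0% = no-compound wells and -100% = no-enzyme wells; nearly all actives have a fitted effect of over 25% in size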
Target sequence (P00811 whole entry, looked up): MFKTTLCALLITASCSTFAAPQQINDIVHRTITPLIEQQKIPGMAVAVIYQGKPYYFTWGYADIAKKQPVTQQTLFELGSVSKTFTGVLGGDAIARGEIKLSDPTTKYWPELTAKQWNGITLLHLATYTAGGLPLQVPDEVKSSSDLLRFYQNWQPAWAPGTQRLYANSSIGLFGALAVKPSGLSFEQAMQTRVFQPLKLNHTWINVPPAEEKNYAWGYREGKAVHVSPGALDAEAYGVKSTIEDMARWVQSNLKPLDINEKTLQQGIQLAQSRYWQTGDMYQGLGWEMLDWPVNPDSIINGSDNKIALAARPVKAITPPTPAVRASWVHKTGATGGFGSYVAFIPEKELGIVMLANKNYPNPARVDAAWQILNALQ
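AmpC (5.3 nM in the dispensed reagent) in 20 mM phosphate pH 7.0 with 0.01% (detergent screen) or 0.0001% Triton X-100 was preincubated with compounds for 15 min at room temperature. Nitrocefin was then added from an 800 uM solution, and hydrolysis was followed at 480 nm.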
CHX counter = affects cycloheximide protein synthesis inhibition readout, counter-screen; cell reporter, cycloheximide protein synthesis inhibition counterscreen; max response, %; 12% of 300,000 active; AID 2314; in the data active = max response mostly above about 13%, no sharp cut-off; inactive = mostly below about 14%; note: read at 38.3 µM for the half of the compounds with a filed dose; 0% is about no effect
AmpC inh no detg = blocks E. coli AmpC beta-lactamase in detergent-free assay; 0.52% of 330,000 active; AmpC nitrocefin hydrolysis, absorbance 480 nm, 0.0001% Triton; AID 485341; Potency, µM (doses to about 57.1 µM), for the others: at the top dose activity change, negative = inhibition, most hits filed as inhibitors;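 note: potency is the fitted concentration of half-maximal effect; plate controls were no compound for no effect and no enzyme for full effect; nearly all actives have a fitted effect of over 20% in size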
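20 mM phosphate pH 7.0 + 0.01% (detergent screen) or 0.0001% Triton X-100; 5.3 nM AmpC reagent; cpd preinc 15 min RT; nitrocefin (800 uM stock) to start; A480 q20 s × 4 min; Activity was normalised to no-enzyme and no-compound control wells.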
Shiga toxin inh = Shiga toxin inhibition; Vero cells, Shiga toxin protein synthesis inhibition reporter; 9.2% of 290,000 active; AID 2315; inhibition, % at 38.7 µM; in the data active = inhibition mostly above about 28%, no sharp cut-off; inactive = mostly below about 43%; note: 0% is about no effect
NS1 function inh = inhibitors of influenza NS1 protein function; Potency, µM (highest dose often 46.1 µM), inactives show at the top dose activity, positive = more growth; 0.4% of 270,000 active; AID 2326; calls by dose curve; note: potency is the fitted concentration of half-maximal effect; actives are rising curves; nearly all actives have a fitted effect of over 50% in size
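OD600 was taken as the measure of yeast growth restored by compound in an NS1-expressing S. cerevisiae strain. Cells had been washed out of glucose medium and diluted 1:100 into galactose -URA medium, pH 6.0.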
An asterisk follows results filed as active; ? = inconclusive; / = no result shown. This is one part of a sample in which hits are shown more often than they occur. Unless noted, calls come from the whole dose curve; as a rule, active = well fitted curve in the direction sought with a large enough effect; inconclusive = small, poorly fitted or top-dose-only effect, or another doubt; inactive = no such curve, though single readings can be large; an effect the other way counts as inactive or inconclusive.

SMILES | AmpC detergent | CHX counter | AmpC inh no detg | Shiga toxin inh | NS1 function inh
CC(C)c1ccc(-c2noc(C3CCCN(C(=O)c4ccc(F)cc4F)C3)n2)cc1 (stereo unspecified) | ? | 55* | 99% | 38* | -47%
Cc1nn(Cc2ccccc2)c(C)c1C(=O)OCC(=O)NCc1ccco1 | -13% | -2 | -6% | -5 | -14%
CCOC(=O)c1c[nH]n(-c2ccc(C)cc2)c1=O | -11% | 21* | -12% | 48* | /
Fc1ccc(-c2csc(-c3ccncc3)n2)cc1 | 6% | 31* | -15% | 49* | /
CC(=O)Nc1ccc(SCC(c2ccccc2)N2CCN(CCc3ccccc3)CCC2=O)cc1 (stereo unspecified) | / | 26 | / | 34 | /
Cc1cccc(C)c1NC(=O)c1nc(S(=O)(=O)Cc2ccccc2)ncc1Cl | -2% | 16* | -32% | 40* | -39%
CN(C)/C=N/c1ncnc2c1cnn2-c1ccc(C(F)(F)F)cn1 | -5% | 41* | -5% | 77* | 7%
O=S(=O)(N/N=C\c1ccc(-c2ccccc2Cl)o1)c1ccccc1 | -11% | -1 | -39% | 19 | 13%
O=C(Cn1c(=O)oc2cc(S(=O)(=O)N3CCCC3)ccc21)N1CCN(c2ccccn2)CC1 | ? | -2 | 7.9µM* | -8 | -5%
COc1cccc(CNC(=O)c2ccc(CS(=O)Cc3ccc(Cl)cc3)o2)c1 (stereo unspecified) | 14% | / | / | / | /
CC(C)c1ccc(OCC(=O)N(Cc2cccs2)C2CCS(=O)(=O)C2)cc1 (stereo unspecified) | -13% | / | / | / | /
Fc1ccc2c(c1)C(c1ccncc1)=NNC(c1ccccc1)=N2 | -6% | 62* | -20% | 72* | 11%
CCOC(=O)c1ccc(-c2ccc(/C=N/NC(=O)Cc3nnc(N)s3)o2)cc1 | -4% | 42* | -27% | 52* | -12%
CCOC(=O)/C=C(/C)N1N=C(c2ccc(OC)cc2)CC1c1cccc([N+](=O)[O-])c1 (stereo unspecified) | -7% | 46* | -41% | 113* | -1%
O=C(Nc1ccc(O)c(-c2nc3ccccc3s2)c1)C1=COCCO1 | -3% | -2 | -35% | 1 | 9%
Cc1cc(N2CCOCC2)nc2ccc(NC(=O)CCC(=O)N3CCCCC3)cc12 | -3% | 8 | -1% | 18 | -3%
O=C(CC1C(=O)NCCN1Cc1ccoc1)NCCCn1ncc2ccccc21 (stereo unspecified) | -1% | 8 | -40% | 43 | -2%
O=c1oc(Cc2ccccc2)nc2ccccc12 | -1% | 14* | -5% | 14 | 4%
CC(=O)Nc1ccc(C(=O)NCC2(N3CCCCC3)CCCCC2)cc1 | 5% | -1 | -6% | 11 | 4%
Cc1ccc(-c2nn(-c3ccccc3)cc2C=O)o1 | -5% | 51* | -8% | 112* | /
CC(=O)c1ccc(OCc2cc(C(=O)NC(C)Cc3ccccn3)no2)cc1 (stereo unspecified) | -1% | 1 | 16% | -4 | 3%
Cc1ccc(C(=O)Nc2ccccc2C(=O)NCc2ccco2)cc1 | / | / | -22% | / | /
CCOc1ccc(S(=O)(=O)Nc2ccc3c(c2)OCO3)c2cccnc12 | -3% | 23* | -40% | 19 | ?
COc1cc(C2Nc3ccc4ncccc4c3C3=C2C(=O)CCC3)cc(OC)c1OC (stereo unspecified) | 5% | 2 | -2% | 14 | -2%
CSc1cccc(NC(=O)CC(c2cccs2)N2Cc3ccccc3C2=O)c1 (stereo unspecified) | 17% | / | / | / | /
SMILES | AmpC detergent | CHX counter | AmpC inh no detg | Shiga toxin inh | NS1 function inh
O=C(O)C1CCCCC1C(=O)Nc1nc(-c2ccc(Cl)s2)cs1 (stereo unspecified) | 1% | -1 | -58% | 2 | /
Cc1c(NC(=O)c2cccs2)cccc1-c1nc2ccccc2s1 | ? | 18 | -31% | 23 | -4%
COc1ccc(/C(N)=N/OC(=O)Cc2ccccc2[N+](=O)[O-])cc1 | -1% | 31* | -23% | 40 | -3%
CC(=O)Nc1ccc(S(=O)(=O)NC2CC(=O)N(c3ccc(C)cc3)C2)cc1 (stereo unspecified) | ? | / | -14% | / | /
O=C(COc1ccccc1)NCCSCc1ccccc1Cl | 3% | 42* | 21% | 48* | -6%
Cc1c[nH]c2cccc(OCC(CNC(C)(C)C)OC(=O)c3ccccc3)c12 (stereo unspecified) | -11% | -4 | -18% | -2 | -4%
O=C(Nc1cccnc1)c1cc(-c2ccccc2O)on1 | 4% | 48* | -27% | 77* | -3%
COC(=O)c1ccc(NC(=O)CC2C(=O)N(c3cccc(C)c3)C(=O)N2Cc2ccco2)cc1 (stereo unspecified) | 15% | / | / | / | /
O=C(/C=C\c1ccccc1)Nc1nccs1 | -2% | 39* | -12% | 59* | 7%
Cn1cccc1C(=O)/C(C#N)=C/c1ccc(F)cc1 | -1% | 19* | -18% | 33 | 6%
O=C(Nc1cccc(C(F)(F)F)c1)c1ccco1 | -13% | 11* | -32% | 12 | -121%
O=[N+]([O-])c1ccc(N2CCc3ccccc3C2)cc1 | -3% | 26* | -19% | / | -74%
CC1Cc2nc(SCC(=O)N3CCN(c4ccccc4)CC3)n(C)c(=O)c2S1 (stereo unspecified) | ? | -3 | 1.6µM* | -5 | -21%
CCCN1CCN(CC(=O)NCC(=O)Nc2cccc(C)c2C)CC1 | ? | / | 108% | / | /
COc1cccc(NS(=O)(=O)NC(=O)c2c(C)[nH]c3ccccc23)c1 | 2% | 31* | -2% | 30* | 4%
CC(C)NC(=O)C1COc2ccccc2O1 (stereo unspecified) | 5% | 9 | -10% | 17 | 5%
CCC1(C)Cc2sc3c(=O)[nH]c(=S)[nH]c3c2CO1 (stereo unspecified) | 3% | 23 | -31% | 25 | /
CCN(CC)S(=O)(=O)c1cccc(C(=O)Nc2ccccc2C(=O)Nc2ccc(OC)cc2)c1 | 4% | / | / | / | /
Cc1ccccc1OCC(=O)OCC(=O)Nc1ccc2c(c1)OCCO2 | 0% | / | -23% | / | /
CCOC(=O)C1(Cc2cccc(Cl)c2)CCCN(C(=O)c2cccnc2)C1 (stereo unspecified) | -6% | -1 | -10% | 37 | 4%
CCOC(=O)Cc1cc(=O)[nH]c(Nc2nc3ccccc3o2)n1 | -4% | 18 | -24% | 77* | 16%
Cc1ccc(CNC(=O)c2ccc3nc(N4CCCCC4)sc3c2)cc1 | 8% | / | / | / | /
COc1ccc(Nc2nc(-c3sc(C)nc3C)cs2)cc1 | ? | 13* | -22% | 14 | -129%
CC(C)C(C)NC(=O)CN1C(=O)NC2(CCCc3ccccc32)C1=O (stereo unspecified) | 0% | -4 | -5% | -14 | /
COc1ccc(/C=N/NC(N)=S)cc1 | 0% | 13* | -22% | 18 | -8%
SMILES | AmpC detergent | CHX counter | AmpC inh no detg | Shiga toxin inh | NS1 function inh
CCc1ccc(NC(=O)C2CCCN(S(=O)(=O)c3cccc4cccnc34)C2)cc1 (stereo unspecified) | -1% | / | / | / | /
Cc1ccc(Nc2nc3c(c(=O)[nH]c(=O)n3C)n2Cc2ccc(F)cc2)cc1 | -13% | 13* | -34% | 26* | -1%
CCOc1ccc(CNc2nc3nc(C)c(Cc4ccccc4)c(=O)n3[nH]2)cc1 | -4% | / | / | / | /
O=C(OCC(=O)N1CCCc2ccccc21)c1cncc(Br)c1 | -4% | -2 | 10% | -14 | -14%
Cc1nn(-c2ccccc2)c(C)c1-c1cc(C(=O)N/N=C/c2cccnc2)[nH]n1 | 3% | -1 | -6% | 31 | 6%
O=C(CSc1nnc(NC(=O)c2c(F)cccc2F)s1)NC1CC1 | -3% | -5 | -4% | -3 | 6%
